Data from PubChem BioAssay (NCI).
About 83,000 compounds went through this panel and 20% of them were active in at least one assay; those are over-represented in the sample as a whole.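 Step 1: grow cells in 96-well plates. Step 2: add test compound at a single concentration. Step 3: incubate 48 h. Step 4: record percent growth.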 Values without a mark were called inactive. Activity calls are given as the source filed them. Rule for the calls: active = growth percent below 10; inactive = the rest.

Tested on: T-47D breast
Assay: NCI-60 one-dose screen, 48 h (100 = growth as untreated, 0 = no growth, -100 = all killed)
Settings: 10 µM unless noted

Row | Compound | growth
1 | Brc1ccc2[nH]cc(-c3cncn3CCc3ccccc3)c2c1 | 22.9%
2 | CN(CCN(C)c1ccc(C(=N)N)cc1)c1ccc(C(=N)N)cc1 | 163%
3 | Nc1ccccc1NC(=O)c1ccc(-n2nc(-c3ccccc3)c3ccccc32)cc1 | 76.9%
4 | CC(C)(C)c1cc(/C=N/NC(=O)c2ccccc2NC(=O)c2cccs2)c(O)c(C(C)(C)C)c1 | 29.4%
5 | CCCCCCCCO/N=C\c1c2c(O)c3c(O)c(C)c4c(c3c1O)C(=O)C(C)(O/C=C\C(OC)C(C)C(OC(C)=O)C(C)C(O)C(C)C(O)C(C)/C=C\C=C(\C)C(=O)N2)O4 (stereo not drawn) | 30.5%
6 | O=C1CC(=O)OC(c2ccc([N+](=O)[O-])cc2)O1 | 17.9%
7 | CN1CCN(c2ccc(NC3=C(Cl)C(=O)c4ncccc4C3=O)cc2C(F)(F)F)CC1 | -19.7% (active)
8 | O=C(c1nc2ccccc2[nH]1)C1C(c2ccc(Br)cc2)C2CC3CCCC[C@H]3N2[C@@]12C(=O)Nc1cc(Cl)ccc12 (stereo partly drawn) | 29.1%
9 | N=C(N)c1ccc(OCCCCCCCCCCOc2ccc(C(=N)N)cc2)cc1 | -59.1% (active)
10 | CNC(=O)c1cc(Cn2nc(C)c(NC(=O)Nc3ccc(Cl)c(C(F)(F)F)c3)c2C)ccn1 | 85%
11 | O=S(=O)(Nc1ccc(-n2cnc3cc(-c4ccc(O)cc4)ccc32)cc1)c1ccccc1 | 9.89% (active)
12 | O=C(N/N=C/c1ccc(Oc2ccccc2)cc1)c1cnn2c1NC(c1ccccc1)C2 (stereo not drawn) | 43%
13 | COc1cc(/C(C)=C(\c2ccc(Cl)cc2)c2ccc(OCCN3CCCC3)cc2)ccc1F | 55.1%
14 | N#CC1C(C#N)C(C(=O)c2ccc(Br)cc2)N2c3ccccc3C=CC12 (stereo not drawn) | 49.3%
15 | CC(Sc1nc2sc3c(c2c(=O)n1-c1ccc(Cl)cc1)CCCC3)C(=O)Nc1nc(-c2ccc(Br)cc2)cs1 (stereo not drawn) | 98.2%
16 | COc1cc2c(cc1OC)C(=O)/C(=C/c1cc(C)c(O)c(C)c1)S2 | 42%
17 | O=C1/C=C/[C@@H](O)[C@@H]2C[C@@H](O)C[C@H]2/C=C/CCC[C@H](CCc2cccc3ccccc23)O1 | 1.52% (active)
18 | COc1ccc(C/C(=C(\C)c2ccc(OCCN3CCCC3)cc2)c2ccc(OCCN3CCCC3)cc2)cc1 | 77.6%
19 | CC1=CCC(OC(=O)C(C)(O)CCC(O)(C(=O)OC2(C)C=CC(O)(C(C)C)CC2)C(C)C)(C(C)C)CC1 (stereo not drawn) | 93.9%

Row | Compound | growth
20 | CC(C)c1ccc(Nc2ccc3c(OCCCN4CCN(C)CC4)cccc3n2)cc1 | 68.9%
21 | CCCOc1ccc(/C=N/Nc2cc(C)nc3ccc(Cl)cc23)cc1 | 45.9%
22 | CC(Oc1ccc(C(=O)O)cc1C(F)(F)F)c1ccc(Oc2ccccc2)cn1 (stereo not drawn) | 100%
23 | COc1ccc(NC(=O)c2cc(NCc3cc(O)ccc3O)ccc2O)cc1 | 68.4%
24 | ClC1=C(Br)C(Br)(Br)C(=C(Br)Br)C1(Br)Br | 73.6%
25 | COc1cccc(-c2nc3occn3c2-c2ccnc(NCCCNS(=O)(=O)c3ccc(C(F)(F)F)cc3)n2)c1 | 39.1%
26 | Cn1nc(CC#N)c2c(=N)n(N)cnc21 | 105%
27 | N#C/C(=C\c1ccc(C(F)(F)F)cc1)c1cc2ccccc2[nH]1 | 89.8%
28 | CCCCCCCCOc1ccc(/C=N/Nc2cc(C)nc3ccc(Br)cc23)cc1 | 80.9%
29 | CC(=O)N1N=C(c2ccc(-n3ccc(C(F)(F)F)n3)c(F)c2)CC1c1ccc[nH]1 (stereo not drawn) | 91.9%
30 | COc1cc(-c2csc(NC(=O)c3cc(F)cc(C(F)(F)F)c3)n2)cc(OC)c1OC | 19.3%
31 | COc1cc(/C=C/C(=O)c2nc3cc(F)ccc3nc2C)cc(OC)c1OC | 48%
32 | N#Cc1cc(-c2nc3ccccc3s2)c(=O)n(NS(=O)(=O)c2ccccc2)c1N | 94.5%
33 | CC(C)N1C(=O)S/C(=C2/SC(=O)N(C(C)C)C2=O)C1=O | 104%
34 | O=C(/C=C/c1ccc[nH]1)c1ccc(-n2ccc(C(F)(F)F)n2)c(F)c1 | 70.9%
35 | Nc1c(C(=O)Nc2cccc3cnccc23)sc2nc3c(cc12)C(=O)CCC3 | 105%
36 | COc1ccc(Cc2cnc(NC(=O)c3ccc4c(c3)OCCO4)s2)cc1 | 42.8%
37 | Cc1ccc(NC(=O)c2cc(-c3nc4ccccc4s3)c(=O)n(NS(=O)(=O)c3ccc(Cl)cc3)c2N)cc1 | 98.7%
38 | COc1cc(-c2n/c(=C\c3c(O)[nH]c4ccc(Cl)cc34)cc3c2=Nc2ccccc2-3)ccc1F | 56%
